Laboratory results as given in PubChem BioAssay.
For part of these data: Entries with a potency or affinity are not part of this list. Active and inactive are the calls of the source.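 The calls were made as follows, unless noted: active = earlier screen potentiator hit that boosts the TRPC4 ion channel at some dose, with a dose response; inactive = no potentiation, no dose response, or not a prior hit.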

How the values were obtained:
[1] = test system: TRPC4 beta (transient receptor potential cation channel C4), mouse; test: activators of mouse TRPC4 channel, confirmation, cell-based, Fluo4 calcium, HEK293 TRPC4beta/mu-opioid, duplicates, 10 µM (AID 2426;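 active = fluorescence ratio normalized to control raised more than 50% in primary screen plus both repeat runs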;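 as to activation: percent rise of integrated ratio over buffer wells lacking compound which define 0%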); settings: Fluo4 calcium fluorescence, at 10 µM; hits give high values
[2] = test system: transient receptor potential cation channel C4 beta (TRPC4), mouse; test: activators of mouse TRPC4 channel, confirmation, cell-based, second round, Fluo4, HEK293 TRPC4beta/mu-opioid, 1 µM (AID 2461;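 active = primary screen active and over 50% activation in each of two duplicate runs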); settings: Fluo4 calcium fluorescence, at 1 µM; hits give high values
[3] = test system: TRPC4 (transient receptor potential cation channel C4 beta), mouse; test: positive allosteric modulators of mouse TRPC4, confirmation, cell-based, second round, Fluo-4, HEK293 TRPC4beta/mu-opioid, 1 µM (AID 2554;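 active = primary screen hit whose fluorescence ratio, in both repeats, exceeds the weak agonist control mean by 3 SD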); settings: DAMGO EC20, Fluo-4 calcium flux, at 1 µM; hits give high values
[4] = test system: TRPC4 beta (transient receptor potential cation channel C4), mouse; test: positive allosteric modulators of mouse TRPC4, confirmation, cell-based, Fluo-4, HEK293 TRPC4beta/mu-opioid (AID 2555;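 active = primary screen hit whose calcium fluorescence ratio, in both repeats, exceeds the weak agonist control mean by 3 SD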); settings: DAMGO EC20, Fluo-4 calcium flux, at 10 µM; hits give high values
[5] = biological target: Short transient receptor potential channel 4 (Mus musculus) (UniProt Q9QUQ5); test: inhibitors of mouse TRPC4 channel, confirmation, cell-based, Fluo4, HEK293 TRPC4beta/mu-opioid (AID 2636;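 active = calcium signal cut by more than 3 SD below the full-agonist control yet still positive, in both repeats and the earlier primary screen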); settings: DAMGO, Fluo4 calcium flux, at 10 µM; hits give high values
[6] = biological target: Short transient receptor potential channel 4 (Mus musculus) (UniProt Q9QUQ5); test: inhibitors of mouse TRPC4 channel, confirmation, cell-based, second round, Fluo4, HEK293 TRPC4beta/mu-opioid, 1 µM (AID 2637;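 active = calcium signal ratio cut to more than 3 SD under the fully stimulated control mean yet still positive, in both repeats and the primary screen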); settings: Fluo4 calcium flux, DAMGO, at 1 µM; hits give high values
[7] = biological target: Short transient receptor potential channel 4 (Mus musculus) (UniProt Q9QUQ5); test: mouse TRPC4 channel activators, dose response, cell-based, HEK293 TRPC4/mu-opioid, Fluo-4 calcium (AID 434937;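 active = primary screen activator hit with a dose response curve and TRPC4 channel activation at any tested dose; inactive = no activation, no dose response, or not a primary hit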)
[8] = biological target: Short transient receptor potential channel 4 (Mus musculus) (UniProt Q9QUQ5); test: TRPC4 positive allosteric modulators, dose response, cell-based, HEK293 TRPC4/mu-opioid, Fluo-4 calcium, EC20 DAMGO (AID 434941);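 also: calcium entry triggered by an EC20 dose of DAMGO at the co-expressed mu-opioid receptor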
[9] = biological target: Short transient receptor potential channel 4 (Mus musculus) (UniProt Q9QUQ5); test: mouse TRPC4 channel inhibitors, dose response, cell-based, HEK293 TRPC4/mu-opioid, Fluo-4 calcium (AID 434942;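 active = primary screen inhibitor hit that blocks the TRPC4 channel at some tested dose, yielding a dose curve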)
[10] = biological target: Short transient receptor potential channel 6 (Mus musculus) (UniProt Q61143); test: inhibition of mouse TRPC6 channel, confirmation, selectivity assay for TRPC4 inhibitor project, cell-based, HEK293, membrane potential dye, duplicate (AID 434948;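 active = active in primary screen and both duplicates, each dropping signal beyond three positive-control SD with fluorescence still positive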); settings: HEK293 TRPC6, membrane potential dye fluorescence, at 10 µM, stimulated with maximal-effect acetylcholine; hits give high values
[11] = biological target: Short transient receptor potential channel 6 (Mus musculus) (UniProt Q61143); test: activation of mouse TRPC6 channel, confirmation, selectivity assay for TRPC4 activator project, cell-based, HEK293, membrane potential dye, duplicate (AID 434950;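 active = membrane potential signal rise above negative control mean plus 3 SD in both duplicates, also active in the earlier TRPC4 screen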;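 as to activation: 0% = buffer only wells and 100% = acetylcholine maximal-effect wells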); settings: HEK293 TRPC6, membrane potential fluorescence, at 10 µM; hits give high values
[12] = biological target: Short transient receptor potential channel 6 (Mus musculus) (UniProt Q61143); test: TRPC6 potentiation by TRPC4 potentiator hits, confirmation, selectivity assay for TRPC4 potentiator project, HEK293 cells, membrane potential dye, duplicate (AID 434952;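 active = compound raising the membrane signal above positive-control mean plus 3 SD in both repeats, and a primary screen hit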); settings: HEK293 TRPC6, membrane potential dye fluorescence, at 10 µM, maximal acetylcholine added after compound; hits give high values
[13] = biological target: Short transient receptor potential channel 4 (Mus musculus) (UniProt Q9QUQ5); test: calcium flux activators in TRPC4/5HT1a cells, counter-screen for TRPC4 activator project, cell-based, second counter screen, HEK293 TRPC4/5HT1a, Fluo-4 (AID 434977;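 active = calcium signal rise above buffer-control mean plus 5 SD in both duplicates, and also a hit in the primary screen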;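 as to activation: plate controls were assay buffer for no effect and maximal serotonin response for full effect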); settings: Fluo-4 calcium flux, at 10 µM; hits give high values
[14] = calcium flux inhibitors in TRPC4/5HT1a cells, confirmation, counter-screen for TRPC4 inhibitor project, cell-based, second counter screen, HEK293 TRPC4/5HT1a, Fluo-4 (AID 434978;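 active = primary screen active whose calcium signal fell more than 3 SD beyond the full-serotonin control mean in both duplicate plates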;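 also: serotonin given first at submaximal then at maximal dose after compound preincubation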); settings: Fluo-4 calcium flux, at 10 µM, serotonin added to trigger calcium flux; hits give high values
[15] = test system: TRPC4 (mouse), co-expressed with 5HT1a in HEK293; test: calcium flux potentiators in TRPC4/5HT1a cells, confirmation, counter-screen for TRPC4 potentiator project, cell-based, second counter screen, HEK293 TRPC4/5HT1a, Fluo-4 (AID 434979;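 active = signal rise over 3 SD above mean of control wells given weak agonist, in both repeats and first screen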); settings: Fluo-4 calcium flux, at 10 µM, serotonin added at its EC20 dose; hits give high values
[16] = calcium flux activation in mu-opioid HEK293 cells, confirmation, counter-screen for TRPC4 activator project, cell-based, HEK293 mu-opioid receptor line (AID 449723;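 active = hit in primary screen, with calcium signal over 5 SD above buffer well mean in both duplicates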;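 also: counter screen cells carry the mu-opioid receptor alone and lack TRPC4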); settings: Fluo-4 calcium fluorescence, at 10 µM; hits give high values
[17] = calcium flux enhancement in mu-opioid HEK293 cells, confirmation, counter-screen for TRPC4 allosteric potentiator project, cell-based, HEK293 mu-opioid receptor line (AID 449724;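 active = calcium signal rise more than 3 SD above the low-dose agonist control mean, in both duplicate plates and the primary screen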); settings: Fluo-4 calcium flux, at 10 µM, compound added before EC20 DAMGO stimulus; hits give high values

Chain of Short transient receptor potential channel 6 (Mus musculus) (Q61143 whole entry, looked up): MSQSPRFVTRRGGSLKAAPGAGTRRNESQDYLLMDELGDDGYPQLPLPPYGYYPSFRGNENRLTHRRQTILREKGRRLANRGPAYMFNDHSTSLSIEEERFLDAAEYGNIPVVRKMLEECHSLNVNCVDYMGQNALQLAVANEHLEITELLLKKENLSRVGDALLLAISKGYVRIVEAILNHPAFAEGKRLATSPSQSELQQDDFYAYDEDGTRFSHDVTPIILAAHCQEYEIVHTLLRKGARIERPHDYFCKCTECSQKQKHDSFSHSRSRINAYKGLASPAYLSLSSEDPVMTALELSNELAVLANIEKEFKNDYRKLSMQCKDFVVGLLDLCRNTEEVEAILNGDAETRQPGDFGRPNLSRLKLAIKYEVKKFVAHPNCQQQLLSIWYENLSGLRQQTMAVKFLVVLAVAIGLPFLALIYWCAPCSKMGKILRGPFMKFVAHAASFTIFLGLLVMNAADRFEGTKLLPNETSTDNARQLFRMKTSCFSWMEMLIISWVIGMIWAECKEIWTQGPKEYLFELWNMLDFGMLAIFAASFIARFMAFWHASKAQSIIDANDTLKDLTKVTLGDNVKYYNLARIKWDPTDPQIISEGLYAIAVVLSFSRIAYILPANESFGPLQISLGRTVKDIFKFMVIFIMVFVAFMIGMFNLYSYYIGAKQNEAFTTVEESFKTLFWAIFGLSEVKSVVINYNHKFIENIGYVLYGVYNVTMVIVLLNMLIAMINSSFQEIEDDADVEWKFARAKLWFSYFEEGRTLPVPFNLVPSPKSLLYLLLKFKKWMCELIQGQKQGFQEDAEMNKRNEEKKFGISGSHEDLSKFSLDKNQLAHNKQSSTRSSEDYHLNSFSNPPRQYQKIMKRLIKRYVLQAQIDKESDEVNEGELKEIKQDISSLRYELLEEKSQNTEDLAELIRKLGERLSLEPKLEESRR
Chain of Short transient receptor potential channel 4 (Mus musculus) (Q9QUQ5 whole entry, looked up): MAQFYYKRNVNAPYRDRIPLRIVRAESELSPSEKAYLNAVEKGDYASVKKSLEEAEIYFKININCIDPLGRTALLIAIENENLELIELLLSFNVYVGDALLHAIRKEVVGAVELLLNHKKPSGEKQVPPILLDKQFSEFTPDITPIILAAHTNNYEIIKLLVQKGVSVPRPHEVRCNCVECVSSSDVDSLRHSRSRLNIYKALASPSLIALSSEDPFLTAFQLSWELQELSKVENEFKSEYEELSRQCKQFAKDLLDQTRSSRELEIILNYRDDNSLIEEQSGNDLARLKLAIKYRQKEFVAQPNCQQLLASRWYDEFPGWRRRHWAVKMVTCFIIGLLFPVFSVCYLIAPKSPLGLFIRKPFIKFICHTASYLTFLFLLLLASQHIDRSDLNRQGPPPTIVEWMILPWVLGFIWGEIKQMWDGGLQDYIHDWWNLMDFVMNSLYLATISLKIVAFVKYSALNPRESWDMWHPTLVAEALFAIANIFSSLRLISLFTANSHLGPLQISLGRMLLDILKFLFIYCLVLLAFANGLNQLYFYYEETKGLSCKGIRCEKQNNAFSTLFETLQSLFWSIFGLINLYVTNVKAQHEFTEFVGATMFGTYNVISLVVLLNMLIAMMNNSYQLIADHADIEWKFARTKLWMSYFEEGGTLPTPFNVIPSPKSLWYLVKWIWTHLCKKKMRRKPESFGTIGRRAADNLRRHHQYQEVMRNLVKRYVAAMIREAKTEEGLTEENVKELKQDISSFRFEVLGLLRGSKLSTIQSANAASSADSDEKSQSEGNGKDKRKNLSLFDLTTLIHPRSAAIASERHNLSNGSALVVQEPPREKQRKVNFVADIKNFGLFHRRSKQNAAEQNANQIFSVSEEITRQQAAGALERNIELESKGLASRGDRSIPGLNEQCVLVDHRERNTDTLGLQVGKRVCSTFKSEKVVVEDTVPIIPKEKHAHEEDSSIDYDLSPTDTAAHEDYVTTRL

CCCCC(=O)Nc1cccc2c1C(=O)N(c1ccccc1)C2=O
inactive: outcome [1] | outcome [2] | outcome [3] | outcome [4] | outcome [5] | outcome [6] | outcome [7] | outcome [8] | outcome [9] | outcome [10] | outcome [11] | outcome [12] | outcome [13] | outcome [14] | outcome [15] | outcome [16] | outcome [17]

C=CCn1c(SCCN2CCOCC2)nc2c1c(=O)[nH]c(=O)n2C
active: potentiation [15] 35.7%
inactive: outcome [1] | outcome [2] | outcome [3] | outcome [4] | outcome [5] | outcome [6] | outcome [7] | outcome [8] | outcome [9] | outcome [10] | outcome [11] | outcome [12] | outcome [13] | outcome [14] | outcome [16] | outcome [17]

COc1ccc(C(=O)CN2CCN(CCN3C(=O)c4cccc5cccc(c45)C3=O)CC2)cc1
active: potentiation [3] 21% | potentiation [4] 29% | potentiation [15] 18.9%
inactive: outcome [1] | outcome [2] | outcome [5] | outcome [6] | outcome [7] | outcome [8] | outcome [9] | outcome [10] | outcome [11] | outcome [12] | outcome [13] | outcome [14] | outcome [16] | outcome [17]

Cc1ccc(-c2nn(-c3ccccc3)cc2C(=O)Nc2ccc(C(=O)O)cc2)cc1
inactive: outcome [1] | outcome [2] | outcome [3] | outcome [4] | outcome [5] | outcome [6] | outcome [7] | outcome [8] | outcome [9] | outcome [10] | outcome [11] | outcome [12] | outcome [13] | outcome [14] | outcome [15] | outcome [16] | outcome [17]

CC(C)Oc1ccc(CCC(=O)NNC(=S)NCc2ccccc2)cc1
inactive: outcome [1] | outcome [2] | outcome [3] | outcome [4] | outcome [5] | outcome [6] | outcome [7] | outcome [8] | outcome [9] | outcome [10] | outcome [12] | outcome [13] | outcome [14] | outcome [15] | outcome [16] | outcome [17]
active: activation [11] 37.5%

NCC(c1ccc(Cl)cc1Cl)c1c[nH]c2ccccc12 (stereo not given)
active: potentiation [15] 18.9%
inactive: outcome [1] | outcome [2] | outcome [3] | outcome [4] | outcome [5] | outcome [6] | outcome [7] | outcome [8] | outcome [9] | outcome [10] | outcome [11] | outcome [12] | outcome [13] | outcome [14] | outcome [16] | outcome [17]

Cc1cc(SCC(=O)c2cccc([N+](=O)[O-])c2)nc(=O)[nH]1
active: potentiation [4] 23% | potentiation [15] 57.9%
inactive: outcome [1] | outcome [2] | outcome [3] | outcome [5] | outcome [6] | outcome [7] | outcome [8] | outcome [9] | outcome [10] | outcome [11] | outcome [12] | outcome [13] | outcome [14] | outcome [16] | outcome [17]

CC(=O)Nc1nc(-c2ccc3c(c2)CCN3C(=O)C2CC2)c(C)s1
inactive: outcome [1] | outcome [2] | outcome [3] | outcome [4] | outcome [5] | outcome [6] | outcome [7] | outcome [8] | outcome [9] | outcome [10] | outcome [11] | outcome [12] | outcome [13] | outcome [14] | outcome [15] | outcome [16] | outcome [17]

CCN1CCN(c2nc(C)c3c(n2)CC(C)CC3=O)CC1 (stereo not given)
inactive: outcome [1] | outcome [2] | outcome [3] | outcome [4] | outcome [5] | outcome [6] | outcome [7] | outcome [8] | outcome [9] | outcome [10] | outcome [11] | outcome [12] | outcome [13] | outcome [14] | outcome [16] | outcome [17]
active: potentiation [15] 8.12%

c1ccc2c(c1)[nH]c1c(N3CCCC3)ncnc12
inactive: outcome [1] | outcome [2] | outcome [3] | outcome [4] | outcome [5] | outcome [6] | outcome [7] | outcome [8] | outcome [9] | outcome [10] | outcome [11] | outcome [12] | outcome [13] | outcome [14] | outcome [15] | outcome [16] | outcome [17]

CCc1ccc(OCC(=O)NC2CCCCC2)c(Br)c1
active: potentiation [4] 46% | potentiation [15] 135%
inactive: outcome [1] | outcome [2] | outcome [3] | outcome [5] | outcome [6] | outcome [7] | outcome [8] | outcome [9] | outcome [10] | outcome [11] | outcome [12] | outcome [13] | outcome [14] | outcome [16] | outcome [17]

Cc1cc(Cl)cc(C)c1OCCCCCn1ccnc1
active: activation [1] 88% | activation [11] 47% | activation [13] 34%
inactive: outcome [2] | outcome [3] | outcome [4] | outcome [5] | outcome [6] | outcome [7] | outcome [8] | outcome [9] | outcome [10] | outcome [12] | outcome [14] | outcome [15] | outcome [16] | outcome [17]

CCCCN1C(=O)C(=O)N(CC(=O)Nc2cc(OCC)c(N3CCOCC3)cc2OCC)C1=O
inactive: outcome [1] | outcome [2] | outcome [3] | outcome [4] | outcome [5] | outcome [6] | outcome [7] | outcome [8] | outcome [9] | outcome [10] | outcome [11] | outcome [12] | outcome [13] | outcome [14] | outcome [15] | outcome [16] | outcome [17]

CCCCN(C)C(=O)Cn1ncc2c3ccccc3n(CCC)c2c1=O
active: potentiation [4] 37% | potentiation [15] 42.7%
inactive: outcome [1] | outcome [2] | outcome [3] | outcome [5] | outcome [6] | outcome [7] | outcome [8] | outcome [9] | outcome [10] | outcome [11] | outcome [12] | outcome [13] | outcome [14] | outcome [16] | outcome [17]

CCOc1cc(/C=C(\C#N)C(=O)Nc2cccc(C(=O)O)c2)cc(Br)c1OC(=O)c1ccc(OC)cc1
active: potentiation [4] 28% | potentiation [15] 16.7%
inactive: outcome [1] | outcome [2] | outcome [3] | outcome [5] | outcome [6] | outcome [7] | outcome [8] | outcome [9] | outcome [10] | outcome [11] | outcome [12] | outcome [13] | outcome [14] | outcome [16] | outcome [17]
